PubChem BioAssay (NCI)
Compounds without any hit were thinned out: in the full panel of roughly 83,000, 20% have a hit.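 Assay: single dose, 48 h. Readout: percent growth (0 = no net growth; negative = cell death). Active: <10.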 A number with no mark means an inactive call. The source made the active and inactive calls.

Experiments:
Experiment in all cases: NCI-60 one-dose screen, 48 h (100 = growth as untreated, 0 = no growth, -100 = all killed)
Details in all cases: 10 µM unless noted
NCI-H23 lung = test system: NCI-H23 lung
NCI-H226 lung = test system: NCI-H226 lung
NCI-H322M lung = test system: NCI-H322M lung
HOP-62 NSCLC = test system: HOP-62 NSCLC
NCI-H460 lung = test system: NCI-H460 lung
HOP-92 NSCLC = test system: HOP-92 NSCLC
NCI-H522 lung = test system: NCI-H522 lung
A549/ATCC NSCLC = test system: A549/ATCC NSCLC
786-0 renal = test system: 786-0 renal
COLO 205 colon = test system: COLO 205 colon
DU-145 prostate = test system: DU-145 prostate
K-562 leukemia = test system: K-562 leukemia
MALME-3M melanoma = test system: MALME-3M melanoma
MDA-MB-231 breast = test system: MDA-MB-231 breast
RXF 393 renal = test system: RXF 393 renal
SF-268 CNS = test system: SF-268 CNS
SF-295 CNS = test system: SF-295 CNS
SF-539 CNS = test system: SF-539 CNS
UACC-257 melanoma = test system: UACC-257 melanoma
M14 melanoma = test system: M14 melanoma

SMILES	growth (NCI-H23 lung)	growth (NCI-H226 lung)	growth (NCI-H322M lung)	growth (HOP-62 NSCLC)	growth (NCI-H460 lung)	growth (HOP-92 NSCLC)	growth (NCI-H522 lung)	growth (A549/ATCC NSCLC)	growth (786-0 renal)	growth (COLO 205 colon)	growth (DU-145 prostate)	growth (K-562 leukemia)	growth (MALME-3M melanoma)	growth (MDA-MB-231 breast)	growth (RXF 393 renal)	growth (SF-268 CNS)	growth (SF-295 CNS)	growth (SF-539 CNS)	growth (UACC-257 melanoma)	growth (M14 melanoma)
C#CC#CC#CC#CC#CC#CC#CC#CC[C@H]1OC[C@H](COC(=O)O[C@@H](C(=O)O[C@H]2C[C@@]3(O)[C@@H](OC(=O)c4ccccc4)[C@@H]4[C@]5(OC(C)=O)CO[C@@H]5C[C@H](O)[C@@]4(C)C(=O)[C@H](OC(C)=O)C(=C2C)C3(C)C)[C@@H](NC(=O)c2ccccc2)c2ccccc2)O1	45.8%	54.5%	53.6%	68.9%	18.8%	57.7%	63.5%	49.6%	83.5%	19.3%	45.3%	22.2%	56.7%	62.5%	43%	61.7%	44.6%	39.8%	70.9%	27.5%
Cc1c(Cl)cccc1C(=O)Nc1nc2c(s1)CN(C(=O)Nc1cccc(C(F)(F)F)c1)CC2	21.5%	39.3%	46.6%	37.2%	7.19% (active)	38.3%	15.1%	22.5%	29.1%	7.09% (active)	16.8%	11.2%	44.5%	32.3%	-7.27% (active)	35.2%	26%	-26.9% (active)	55.7%	18.2%
COc1cccc(/C=C2\COc3ccc(O)cc3C2=O)c1	93.7%	105%	106%	95%	99.6%	91.9%	56.1%	87.4%	78.3%	97.9%	89%	5.52% (active)	91.1%	49.7%	105%	91.1%	103%	88.5%	111%	83.4%
C=CCn1c(SCC(=O)Nc2ccc(C(=O)/C=C/c3cc(OC)c(OC)c(OC)c3)cc2)nnc1-c1cc(-c2ccc(OC)cc2)nc2ccccc12	93.4%	94%	97.5%	96.5%	88.9%	77.4%	86.3%	98.1%	88.7%	104%	96.5%	83.1%	95.3%	76.8%	89.5%	91.4%	106%	90.9%	100%	107%
O=C(CCl)Nc1ccc2c(Nc3cc(O)ccc3Cl)ncnc2c1	-74% (active)	-35% (active)	5.63% (active)	-63.5% (active)	-54.8% (active)	-85% (active)	-65.8% (active)	-56.9% (active)	-89.8% (active)	-51.9% (active)	-89.1% (active)	-36% (active)	-86.4% (active)	-84.5% (active)	-88.6% (active)	-56.1% (active)	-77.1% (active)	-94% (active)	-11.5% (active)	-77.1% (active)
C=C(c1ccc(C(=O)O)cn1)c1cc2c(cc1C)C(C)(C)CCC2(C)C	80.3%	81%	108%	87.3%	92.4%	71.5%	65.4%	57.3%	114%	109%	93.7%	92.3%	76.9%	93.8%	102%	76.5%	83.2%	86.3%	84%	88.5%
CCCCCCCCn1ccc2cc(NC(=O)Cn3cc(CN4CCOCC4)nn3)ccc21	106%	92.3%	96.8%	113%	101%	70.4%	90.4%	98.3%	90.6%	109%	106%	89.1%	100%	90.5%	91.9%	106%	90.1%	104%	104%	91%
C=CCCC(=O)N1C=CC(=O)[C@H](O)[C@@H]1/C=C/c1ccccc1	52.8% [100 µM]	26.8% [100 µM]	59% [100 µM]	35.3% [100 µM]	15.2% [100 µM]	70.6% [100 µM]	74.1% [100 µM]	52% [100 µM]	14.2% [100 µM]	34% [100 µM]	35.7% [100 µM]	26.3% [100 µM]	89.3% [100 µM]	52.3% [100 µM]	78.9% [100 µM]	35.9% [100 µM]	33.4% [100 µM]	19.2% [100 µM]	64.9% [100 µM]	-19.8% [100 µM] (active)
